# From PubChem BioAssay (Tox21)
# Values joined by “and” are separate entries in the source; they are usually repeats but may differ in a detail not shown here. Equal values may be shown once. Records with an inconclusive call do not appear. A call without a number means that no potency is given here. Some compounds were tested as several samples or in several runs, with calls that do not always agree. Active and inactive are the calls of the source. Unless noted, calls come from the whole dose curve; as a rule, active = well fitted curve in the direction sought with a large enough effect in the repeat runs; inconclusive = weak or mixed curves; inactive = no such curve, though single readings can be large; an effect the other way counts as inactive or inconclusive.
# What was measured:
# [1] = qHTS assay to identify small molecule antagonists of the thyroid receptor (TR) signaling pathway (AID 743065); note: nearly all actives have a fitted effect of over 55% in size; note: potency is the fitted concentration of half-maximal effect
# Method in brief: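 Antagonism measured as loss of luciferase signal in GH3 cells stably carrying a TRE-luciferase reporter, co-treated with compound and T3 (1 nM final) for 23.5 h at 37 C. Viability was read in the same well by CellTiter-Fluor.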
# [2] = tested on: thyroid hormone receptor (rat, GH3 cells); assay: qHTS assay to identify small molecule agonists of the thyroid receptor (TR) signaling pathway (AID 743066; calls by dose curve; note: potency is the fitted concentration of half-maximal effect)
# [3] = target: Estrogen receptor (Homo sapiens) (UniProt P03372); assay: qHTS assay to identify small molecule antagonists of the estrogen receptor alpha (ER-alpha) signaling pathway (AID 743069; active = well fitted curve in the direction sought with a large enough effect in the signal ratio in the repeat runs, not every such curve was filed as active; the % refers to the signal ratio)
# Sequence of Estrogen receptor (Homo sapiens) (P03372 whole entry, looked up): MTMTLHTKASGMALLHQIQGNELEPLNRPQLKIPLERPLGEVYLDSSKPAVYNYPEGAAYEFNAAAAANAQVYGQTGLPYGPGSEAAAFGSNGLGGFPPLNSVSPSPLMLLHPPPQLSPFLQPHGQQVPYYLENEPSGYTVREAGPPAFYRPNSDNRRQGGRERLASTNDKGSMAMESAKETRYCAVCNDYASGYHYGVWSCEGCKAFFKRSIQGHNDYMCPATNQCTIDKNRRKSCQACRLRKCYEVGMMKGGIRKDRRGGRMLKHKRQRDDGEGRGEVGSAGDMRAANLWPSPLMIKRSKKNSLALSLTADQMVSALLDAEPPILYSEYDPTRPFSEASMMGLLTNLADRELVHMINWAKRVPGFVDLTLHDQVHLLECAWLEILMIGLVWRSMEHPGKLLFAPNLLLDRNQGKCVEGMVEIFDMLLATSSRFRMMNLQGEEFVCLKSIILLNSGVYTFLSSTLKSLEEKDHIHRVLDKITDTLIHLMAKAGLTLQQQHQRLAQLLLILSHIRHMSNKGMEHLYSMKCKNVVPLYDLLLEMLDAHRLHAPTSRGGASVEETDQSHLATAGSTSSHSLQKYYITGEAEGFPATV
# Method in brief: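 Compound effects are measured against 17beta-estradiol stimulation in HEK293 cells with a UAS-controlled beta-lactamase reporter for ER-alpha. Exposure lasts 18 hr at 37C; LiveBLAzer B/G FRET substrate follows for 2 hr at room temperature.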
# [4] = qHTS assay to identify small molecule antagonists of the estrogen receptor alpha (ER-alpha) signaling pathway - cell viability counter screen (AID 743074; calls by dose curve;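 note: HEK293 cells carrying ER-alpha-UAS-bla reporter stimulated with 17beta-estradiol; nearly all actives have a fitted effect of over 45% in size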; note: potency is the fitted concentration of half-maximal effect)
# [5] = target: Estrogen receptor (Homo sapiens) (UniProt P03372); assay: qHTS assay to identify small molecule agonists of the estrogen receptor alpha (ER-alpha) signaling pathway (AID 743075; calls by dose curve; note: potency is the fitted concentration of half-maximal effect)
# [6] = target: Estrogen receptor (Homo sapiens) (UniProt P03372); assay: qHTS assay to identify small molecule agonists of the estrogen receptor alpha (ER-alpha) signaling pathway using the BG1 cell line (AID 743079); details: BG1Luc4E2 cells, ERE-luciferase agonist, 22 h; note: nearly all actives have a fitted effect of over 20% in size; note: potency is the fitted concentration of half-maximal effect
# [7] = qHTS assay to identify small molecule antagonists of the estrogen receptor alpha (ER-alpha) signaling pathway using the BG1 cell line (AID 743080; calls by dose curve;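 note: BG1 cells stimulated with 17beta-estradiol alongside compound; nearly all actives have a fitted effect of over 25% in size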; note: potency is the fitted concentration of half-maximal effect)
# Method in brief: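 BG1-Luc-4E2 cells (endogenous full-length ER-alpha, stable 4×ERE-luciferase) were starved 5 days in phenol-red-free medium with 10% charcoal-stripped FBS, plated 24 h, then given compound plus 17beta-estradiol for 21.5 h at 37 C; ONE-Glo luminescence read after 30 min.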
# [8] = qHTS assay to identify small molecule antagonists of the estrogen receptor alpha (ER-alpha) signaling pathway using the BG1 cell line - cell viability counter screen (AID 743081);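 note: compound given together with 17beta-estradiol as the ER stimulus; nearly all actives have a fitted effect of over 45% in size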
# [9] = target: Aromatase (Homo sapiens) (UniProt P11511); assay: qHTS assay to identify aromatase inhibitors (AID 743083); note: nearly all actives have a fitted effect of over 55% in size; note: potency is the fitted concentration of half-maximal effect
# Sequence of Aromatase (Homo sapiens) (P11511 whole entry, looked up): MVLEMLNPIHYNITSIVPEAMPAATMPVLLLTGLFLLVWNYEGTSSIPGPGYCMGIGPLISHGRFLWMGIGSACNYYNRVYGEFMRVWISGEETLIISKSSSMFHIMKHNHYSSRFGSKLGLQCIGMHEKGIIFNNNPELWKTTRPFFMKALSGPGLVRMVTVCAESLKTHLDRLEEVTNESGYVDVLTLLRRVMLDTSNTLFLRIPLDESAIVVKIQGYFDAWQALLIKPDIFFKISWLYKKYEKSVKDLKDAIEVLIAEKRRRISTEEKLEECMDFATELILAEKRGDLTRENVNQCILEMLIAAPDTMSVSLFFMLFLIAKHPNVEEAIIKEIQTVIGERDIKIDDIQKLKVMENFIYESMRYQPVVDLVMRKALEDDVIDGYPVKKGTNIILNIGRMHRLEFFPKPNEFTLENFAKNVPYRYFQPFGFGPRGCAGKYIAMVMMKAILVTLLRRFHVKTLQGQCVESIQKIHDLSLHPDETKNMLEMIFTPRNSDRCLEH
# [10] = qHTS assay to identify aromatase inhibitors - cell viability counter screen (AID 743084);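 note: cells stimulated with testosterone during compound exposure; nearly all actives have a fitted effect of over 55% in size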; note: potency is the fitted concentration of half-maximal effect
SMILES,Potency [1],Potency [2],Potency [3],Potency [4],Potency [5],activation ([6]; at 32.5 µM (top of the series)),Potency [7],Potency [8],Potency [9],Potency [10],activation ([6]; at 70.3 µM (top of the series)),activation ([6]; at 95 µM (top of the series)),Potency [6]
COc1ccc(CN2CCNCC2)c(OC)c1OC,inactive,inactive,inactive,inactive,inactive,3.39% (inactive),inactive,inactive,inactive,inactive,–,–,–
CN(C)C(=O)Oc1cc(OC(=O)N(C)C)cc(C(O)CNC(C)(C)C)c1 (stereo not given),inactive,inactive,inactive,inactive,inactive,-8.21% (inactive),inactive,inactive,inactive,inactive,–,–,–
c1cncc([C@@H]2CCCCN2)c1,inactive,inactive,inactive,inactive,inactive,–,inactive,inactive,inactive,inactive,-1.75% (inactive),–,–
ClC1=C(Cl)C2(Cl)C(CBr)CC1(Cl)C2(Cl)Cl (stereo not given),26.6 µM (active) and 43.3 µM (active),inactive,inactive,inactive,inactive,–,inactive,inactive,inactive,inactive,-8.81% (inactive) and -11.5% (inactive),–,–
NNC(N)=O,inactive,inactive,inactive,inactive,inactive,–,inactive,inactive,inactive,inactive,–,-3.44% (inactive),–
CNC(=O)NC(O)C(Cl)(Cl)Cl (stereo not given),inactive,inactive,inactive,inactive,inactive,–,inactive,inactive,inactive,inactive,2.72% (inactive),–,–
O=C(NC(O)C(Cl)(Cl)Cl)NC(O)C(Cl)(Cl)Cl (stereo not given),inactive,inactive,inactive,inactive,inactive,–,inactive,inactive,inactive,inactive,4.91% (inactive),–,–
CNC(=O)Oc1ccccc1C(C)C,inactive,inactive,inactive,inactive,inactive,–,inactive,inactive,inactive,inactive,-4.06% (inactive),–,–
OP(O)c1ccccc1,inactive,inactive,inactive,inactive,inactive,–,inactive,inactive,inactive,inactive,–,6.24% (inactive),–
COP(=O)(O)OC,inactive,inactive,inactive,inactive,inactive,–,inactive,inactive,inactive,inactive,–,-8.98% (inactive),–
O=C1CC(=O)NC(=O)N1,inactive,inactive,inactive,inactive,inactive,–,inactive,inactive,inactive,inactive,-4.6% (inactive),–,–
C(COCC1CO1)OCC1CO1 (stereo not given),43.3 µM (active),inactive,inactive,inactive,inactive,–,inactive,inactive,inactive,inactive,0.393% (inactive),–,–
Cc1ccc(Cl)c(O)c1,inactive,inactive,inactive,inactive,inactive,–,inactive,inactive,inactive,inactive,9.43% (inactive),–,–
CN(CCO)CCO,inactive,inactive,inactive,inactive,inactive,–,inactive,inactive,inactive,inactive,–,-2.37% (inactive),–
C=CC1(C)OC(=O)N(c2cc(Cl)cc(Cl)c2)C1=O (stereo not given),inactive,inactive,inactive,inactive,inactive,–,inactive,inactive,inactive,inactive,-20.8% (inactive) and -18.1% (inactive),–,–
CCNc1nc(NCC)nc(SC)n1,inactive,inactive,inactive,inactive,inactive,–,inactive,inactive,inactive,inactive,-15.9% (inactive),–,–
CCCN1CCC[C@@H]2Cc3[nH]ncc3C[C@H]21,inactive,inactive,inactive,inactive,inactive,–,inactive,inactive,inactive,inactive,-4.44% (inactive),–,–
O=C(O)c1c(Cl)ccc2cc(Cl)cnc12,inactive,inactive,inactive,inactive,inactive,–,inactive,inactive,inactive,inactive,3.83% (inactive),–,–
O=c1[nH]oc2c1CCNC2,inactive,inactive,inactive,inactive,inactive,–,inactive,inactive,inactive,inactive,-5.36% (inactive),–,–
CNC(=O)O/N=C(/CSC)C(C)(C)C,inactive,61.1 µM (active),inactive,inactive,inactive,–,inactive,inactive,inactive,inactive,-5.87% (inactive),–,–
CS(=O)(=O)c1ccc(C(=O)C2C(=O)CCCC2=O)c(Cl)c1COCC(F)(F)F,inactive,inactive,inactive,inactive,inactive,–,inactive,inactive,inactive,inactive,14.7% (inactive),–,–
CN(C)CCN(C)C,inactive,inactive,inactive,inactive,inactive,–,inactive,inactive,inactive,inactive,18.6% (inactive),–,–
CCCC[N+](=O)[O-],inactive,inactive,inactive,inactive,inactive,–,inactive,inactive,inactive,inactive,8.37% (inactive),–,–
NC(=O)OCCCc1ccccc1,inactive,inactive,inactive,inactive,inactive,–,inactive,inactive,inactive,inactive,2.88% (inactive),–,–

SMILES,Potency [1],Potency [2],Potency [3],Potency [4],Potency [5],activation ([6]; at 32.5 µM (top of the series)),Potency [7],Potency [8],Potency [9],Potency [10],activation ([6]; at 70.3 µM (top of the series)),activation ([6]; at 95 µM (top of the series)),Potency [6]
C=CCCC#N,inactive,inactive,inactive,inactive,inactive,–,inactive,inactive,inactive,inactive,-1.77% (inactive),–,–
CCCCCCC(=O)CCCCCC/C=C/C[C@@H](O)[C@H](O)[C@@](N)(CO)C(=O)O,inactive,inactive,inactive,inactive,inactive,–,inactive,inactive,inactive,inactive,-8.98% (inactive) and -0.434% (inactive),–,–
O=P(O)(O)c1ccccc1,inactive,inactive,inactive,inactive,inactive,–,inactive,inactive,inactive,inactive,0.284% (inactive),–,–
Cc1cccc2sc3nncn3c12,inactive,inactive,inactive,inactive,inactive,–,inactive,inactive,inactive,inactive,13.8% (inactive),–,–
COC(=O)c1ccccc1CS(=O)(=O)NC(=O)Nc1nc(OC)cc(OC)n1,inactive,inactive,inactive,inactive,inactive,–,inactive,inactive,inactive,inactive,1.94% (inactive),–,–
CCC(C(N)=O)N1CCCC1=O (stereo not given),inactive,inactive,inactive,inactive,inactive,–,inactive,inactive,inactive,inactive,–,–,21.1 µM (active)
CN=CNc1ccc(C)cc1C,inactive,inactive,inactive,inactive,inactive,–,inactive,inactive,inactive,inactive,15.7% (inactive),–,–
C=C(Cl)CCl,inactive,inactive,inactive,inactive,inactive,–,inactive,inactive,inactive,inactive,0.667% (inactive),–,–
O=CCCl,inactive,inactive,inactive,inactive,inactive,–,inactive,inactive,inactive,inactive,14.1% (inactive),–,–
CC1N=C(N)OC1c1ccccc1 (stereo not given),inactive,inactive,inactive,–,inactive,–,inactive,–,inactive,inactive,10.7% (inactive),–,–
O=C1C2CC=CCC2C(=O)N1SC(Cl)(Cl)Cl (stereo not given),2.98 µM (active) and 68.3 µM (active) and 1.69 µM (active),inactive,inactive,–,inactive and 48.2 µM [activator] (active),–,26.6 µM (active),inactive,13.3 µM (active) and inactive and 3.01 µM (active),inactive and 21.3 µM (active),–,–,–
Cc1cc(OC(=O)N(C)C)nn1C(=O)N(C)C,inactive,inactive,inactive,–,inactive,–,inactive,inactive,inactive,inactive,-8.77% (inactive),–,–
CN(C)CCc1c[nH]c2cccc(OP(=O)(O)O)c12,inactive,inactive,inactive,–,inactive,–,inactive,inactive,inactive,inactive,-12.3% (inactive),–,–
N#CN=C1SCCN1Cc1ccc(Cl)nc1,inactive,inactive,inactive,–,inactive,–,inactive,inactive,inactive,inactive,-2.73% (inactive),–,–
Clc1ccc(C(Cl)(Cl)Cl)cn1,inactive,inactive,inactive,inactive,inactive,–,–,inactive,inactive,inactive,-9.37% (inactive),–,–
C/C=C/CC#N,inactive,inactive,inactive,–,inactive,–,inactive,inactive,inactive,inactive,–,–,–
CCOP(=S)(OCC)SCCl,inactive,inactive,inactive,–,inactive,–,inactive,inactive,–,–,9.52% (inactive),–,–
CC(C)(C)c1cc(O)ccc1O,6.68 µM (active) and 61.1 µM (active) and 38.6 µM (active),inactive,inactive,inactive and 26.8 µM (active),inactive,–,inactive,inactive,inactive and 26.6 µM (active),inactive,–,–,–
CC#Cc1cc(C)nc(Nc2ccccc2)n1,inactive,inactive,inactive,–,inactive,–,–,inactive,inactive,inactive,–,–,–
COC(=O)c1ccc(CBr)cc1,inactive,inactive,inactive,–,inactive,–,–,inactive,inactive,inactive,–,–,6.94 µM (active)
CCCCOC(C)=O,inactive,inactive,inactive,inactive,inactive,–,inactive,inactive,inactive,inactive,–,-9.13% (inactive),–
COc1cc(CC(C)N)cc(OC)c1OC (stereo not given),inactive,inactive,inactive,–,inactive,–,inactive,–,inactive,inactive,–,-7.73% (inactive),–
COc1cc(CCN)cc(OC)c1OC,inactive,inactive,inactive,inactive,inactive,–,inactive,inactive,–,inactive,–,-6.66% (inactive),–
CC(Cc1ccccc1)NCCn1cnc2c1c(=O)n(C)c(=O)n2C (stereo not given),inactive,inactive,inactive,–,inactive,–,–,inactive,inactive,–,-17.2% (inactive),–,–
